# ALDH1A1 inh = ALDH1A1 (human) enzyme inhibition | P00352 | Purified ALDH1A1, NADH fluorescence, propionaldehyde substrate | Potency, µM (titrated, usually from 75.3 µM), actives largely listed as inhibitors | 220,000 tested, 7.3% active | AID 1030
# HPGD block = blocks human HPGD enzyme activity | purified HPGD, NADH fluorescence kinetic, PGE2 substrate | P15428 | 150,000 tested, 4.3% active | AID 894 | Potency, µM, most hits filed as inhibitors
# Target sequence (P15428 whole entry, looked up): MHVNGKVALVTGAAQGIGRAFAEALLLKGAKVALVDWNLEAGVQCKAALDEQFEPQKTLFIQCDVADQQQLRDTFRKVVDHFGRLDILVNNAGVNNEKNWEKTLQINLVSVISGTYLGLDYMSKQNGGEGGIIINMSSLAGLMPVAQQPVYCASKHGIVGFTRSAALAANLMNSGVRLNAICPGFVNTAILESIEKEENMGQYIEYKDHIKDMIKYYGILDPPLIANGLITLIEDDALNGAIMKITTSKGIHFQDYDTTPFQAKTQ
#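 20 nM HPGD preincubated 15 min at room temperature with compound in 50 mM Tris-HCl pH 8, 0.01% Tween 20. Started with 1 mM NAD+ and 30 uM prostaglandin E2; NADH fluorescence (360/450 nm) read 5 times over 30-s intervals, last minus first.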
# IMPase cell inh = cell-permeable inhibitors of inositol monophosphatase (IMPase); CHO-M1 cells, IP1 accumulation, HTRF TR-FRET ratio; inhibition (IP1 accumulation), % at 46.1 µM; 120,000 tested, under 10 active; active means well fitted curve in the direction sought with a large enough effect in the signal ratio, not every such curve was filed as active; inconclusive means small, poorly fitted or top-dose-only effect, or a change in a side signal; inactive means no such curve, though single readings can be large or run the other way; the % refers to the signal ratio;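 further: cells stimulated with carbachol in lithium chloride buffer; higher means more IMPase inhibition seen as more IP1 and lower FRET ratio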
# Target sequence (P97697 whole entry, looked up): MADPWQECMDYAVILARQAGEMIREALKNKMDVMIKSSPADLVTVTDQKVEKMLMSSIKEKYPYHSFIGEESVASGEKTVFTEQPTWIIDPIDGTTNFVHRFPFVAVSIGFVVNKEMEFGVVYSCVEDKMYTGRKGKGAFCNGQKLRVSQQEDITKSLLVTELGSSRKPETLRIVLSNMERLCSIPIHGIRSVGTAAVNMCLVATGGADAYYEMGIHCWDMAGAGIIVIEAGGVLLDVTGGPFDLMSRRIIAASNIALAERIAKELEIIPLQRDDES
#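 Cellular IMPase inhibition is scored as a rise in cytosolic IP1, detected by competitive TR-FRET between d2-labelled IP1 and a europium anti-IP1 antibody. M1-expressing CHO cells were stimulated with carbachol for 30 min at 37C, with lithium (50 mM LiCl) present in the buffer.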
# A number is an active result; - = inactive; ? = inconclusive; . = not tested or not shown; [ ] = another dose, or the depositor's remark. Sampled rows, rich in hits. Any-hit rate of the full collection: about 9%. Unless noted, the call rests on the fitted dose curve; in most records, active means well fitted inhibition curve with a large enough effect (not every such curve was filed as active); inconclusive means small, poorly fitted or top-dose-only effect, or another doubt; inactive means no such curve, though single readings can be large or run the other way.
SMILES,ALDH1A1 inh,HPGD block,IMPase cell inh
CC1=CC2C(CC1=O)C(C)=CCC2C(C)C (stereo not given),-,-,.
CN(C)c1ccc(NC(=S)NC(=O)/C=C/c2ccco2)cc1,-,.,.
O=C(Nc1ccc(S(=O)(=O)NC2CCCCC2)cc1)c1ccco1,-,12.6µM,-
O=C(OCc1nc2scc(-c3ccccc3)c2c(=O)[nH]1)c1cccc([N+](=O)[O-])c1,?,.,-
CC[C@H](C)[C@H](NC(=O)c1ccc(Cl)cc1)C(=O)OCC(=O)c1ccc2c(c1)NC(=O)CO2,-,-,-
O=C(COc1ccccc1)NCc1ccccc1,-,28µM,-
CC(C)Cn1c(SC(C)C(=O)Nc2ccc3c(c2)OCCO3)nc2ccccc2c1=O (stereo not given),15.8µM,-,-
Cc1cccc(-n2cc(-c3ccccc3)c3c(N4CCOCC4)ncnc32)c1,17.8µM,.,.
C=CCN(C(=O)CNC(=O)c1cccs1)C(C(=O)NC(C)(C)C)c1ccccc1 (stereo not given),-,.,.
CCOC(=O)c1c(/N=C/c2cc(OC)cc([N+](=O)[O-])c2O)sc(C)c1C,31.6µM,-,-
Cc1nc([N+](=O)[O-])c(C(=O)OCc2ccc(C#N)cc2)n1C,-,.,.
O=C(OCC1OC2C(Oc3nc(=O)ccn32)C1O)c1ccccc1 (stereo not given),?,-,-
CN(C)C(CNC(=S)Nc1ccccc1Cl)c1cccnc1 (stereo not given),-,.,.
O=C(CSc1nnnn1-c1ccccc1)NC(=O)Nc1ccc2c(c1)OCCO2,?,-,-
COc1ccc(CNc2ccnc(-c3cccc(NS(C)(=O)=O)c3)n2)c(OC)c1,-,.,.
CC(=O)N/C(=C\c1ccc(C)cc1)C(=O)O,-,.,.
COc1ccc(CC2NCCC3(O)CCCCC23)cc1 (stereo not given),16µM,-,-
CCN(CC)S(=O)(=O)c1ccc(OC)c(NC(=O)c2cc(C)on2)c1,-,.,.
O=C(Cn1cnc2ccccc2c1=O)Nc1cccc(-c2nnc3n2CCCCC3)c1,-,-,-
CC(=O)C1=C(O)C(=O)N(CCNCCO)C1c1ccccc1 (stereo not given),-,-,-
COc1cccc(-c2nc(SCC(=O)Nc3ccc4c(c3)OCCO4)c(-c3ccc(C)cc3)[nH]2)c1,.,.,-
CCOC(=O)c1ccc(NC(=O)CSc2nnc(CNc3ccc(OC)cc3)n2C)cc1,12.6µM,-,-
O=C(CSc1nnnn1-c1ccccc1)Nc1ccc(Cl)cn1,2.2µM,-,-
COc1ccccc1N/N=C/c1ccc2c(c1)OCO2,?,16µM,.
O=C(/C=C/c1ccco1)NCC(=O)N/N=C/c1ccc(Cl)cc1,-,.,.
SMILES,ALDH1A1 inh,HPGD block,IMPase cell inh
Cc1cccc(OCC(=O)Nc2cccc(C(=O)Nc3ccccc3C(=O)O)c2)c1,5.6µM,?,.
Cc1ccc(C)c(C(=O)CN2C(=O)NC3(CCC(C)CC3)C2=O)c1 (stereo not given),-,-,-
CN(C)c1ccc(NC(=O)CSc2nc3c(c(=O)[nH]2)CCCC3)cc1,-,-,-
COCCCn1c(Cc2csc(Nc3ccc(F)cc3)n2)nnc1SCC(N)=O,-,-,-
O=[N+]([O-])c1ccccc1-c1cc(-c2ccccc2O)n[nH]1,?,12.6µM,.
O=S(=O)(Cc1ccccc1)NCC1CCCN(Cc2cccc3nonc23)C1 (stereo not given),10µM,.,.
Nc1nc2c(nc(Br)n2C2OC(CO)C(O)C2O)c(=O)[nH]1 (stereo not given),-,-,.
COC(=O)CC1Oc2cc3oc4c(c3cc2O1)C(=O)CC(C)(C)C4 (stereo not given),10µM,25µM,.
Cc1cc(CNC(=O)c2cccnc2Cl)c2ccccc2n1,-,.,.
N#Cc1c(-c2ccc(Cl)cc2)ccnc1N1CCOCC1,-,.,.
COc1cc(C(=O)Nc2sc3c(c2C(N)=O)CCC(C)C3)cc(OC)c1OC (stereo not given),.,.,-
CCOC(=O)c1c(C)[nH]c(C(=O)OCCOc2ccccc2C)c1C,-,-,-
COc1cccc(OC)c1C(=O)N1CCN(c2ccccn2)CC1,?,?,-
CC1(OC(=O)C2CCCC2)C(=O)C=C2C=C(c3ccsc3)N(c3ccc(CO)cc3)C=C2C1=O (stereo not given),-[13.5 µM],-,.
Cc1ccc(-c2c[nH]c(=S)n2-c2ccccc2)cc1,1µM,.,.
COc1ccc(CN(C)C2CCCCC2)cc1,-,-,-
COc1ccc(C(=O)NCC(=O)OCC(=O)c2ccc3c(c2)NC(=O)CO3)cc1OC,-,.,.
Cc1cccc(C(=O)c2c(N)sc3c2CCCC3)c1,?,.,-
N#CC(C#N)=C(Nc1ccc(F)cc1)SCc1cccc(F)c1,-,-,.
CCOc1ccccc1-n1cnc2cc(C(=O)NCc3ccco3)ccc21,-,16µM,-
O=C1c2ccccc2C(=O)N1CCSc1ncn[nH]1,-,-,-
C/C(=N/NS(=O)(=O)c1ccc(Br)cc1)c1ccc(NC(=O)c2ccc(C)o2)cc1,-,-,?
COC(=O)N/N=C/c1cn(Cc2ccccc2Cl)c2ccccc12,-,-,-
O=S(=O)(c1ccccc1)N1CCC2(CCCN(c3ccccn3)C2)CC1,?,-,.
CN(C)c1ccc(C=Nc2ccccc2)cc1,0.891µM,-,-
SMILES,ALDH1A1 inh,HPGD block,IMPase cell inh
CCOc1ccc(-c2csc(/C(C#N)=C\c3ccc(O)c([N+](=O)[O-])c3)n2)cc1,-,3.2µM,.
Oc1ccc(N=Cc2cc(Br)c(N3CCOCC3)o2)cc1,8.9µM,-,.
COc1ccc(COC(=O)N/N=C2/C[C@@H](O)[C@@H](O)[C@@H]3[C@H]4C(=O)N(c5ccc(F)cc5F)C(=O)[C@@H]4CC[C@@H]23)cc1,-[13.5 µM],.,.
Cc1ccccc1NC(=O)/C(C#N)=C\c1ccsc1,-,-,.
Cc1nn(-c2ccccc2)c(Cl)c1C(=O)Nc1c(C)n(C)n(-c2ccccc2)c1=O,?,-,-
COP(=O)(/C=C/c1ccccc1)C(O)c1ccc(F)cc1 (stereo not given),-,-,-
CC(C(=O)NC1CCCC1)N(Cc1ccco1)C(=O)c1snc(C(=O)NC2CCCC2)c1N (stereo not given),?,-,-
Cc1ccc(NC(=O)NC2=NN(c3ccccc3)C(=O)/C2=C2/CCCN2C)cc1,7.08µM,.,.
CCOc1ccc(NS(=O)(=O)c2ccc(N)cc2)cc1,-,-,-
O=C(N/N=C\c1ccc(-c2ccccc2[N+](=O)[O-])o1)C1COc2cc3ccccc3cc2O1 (stereo not given),-,-,-
CC1(C)[C@H]2CC[C@]1(C)[C@@H](OC(=O)C[N+]1(C)CCOCC1)C2,-,.,.
c1ccc(-c2cnc(CSc3ncnc4sccc34)o2)cc1,-,3.2µM,-
COC(=O)C1=C(C)NC(C)=C(C(=O)OC)C1c1ccc(-c2cccc(Cl)c2Cl)o1,?,?,-
O=C(c1ccc(-n2c(=O)c(=O)[nH]c3ccccc32)cc1)N1CCCN(Cc2ccccc2)CC1,?,-,.

# From PubChem
